The list is not random: actives were taken first. Their share in the collection is about 19%.
IL1B secr inh – inhibitors of inflammasome signaling (IL-1 beta secretion). THP-1 LPS/ATP IL-1B secretion, AlphaLISA, 16 h; active compounds read low. activity change, % at 57.5 µM. 4.7% of 360,000 active. AID 743279; in the data active = activity change below about -50%; inconclusive = mostly about -30% to -49%; note: % is set by controls: 0 for no effect and ±100 for the full control effect
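THP-1 cells pretreated 1 hr with compounds (up to 57.5 uM final), then stimulated with LPS (250 ng/mL final) plus ATP (1.25 mM final); secreted IL-1B measured by AlphaLISA after 16 hr, decreased signal indicating inhibition.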
HepG2 viability – counter-screen for TGF-b inhibitors: cytotoxicity in HepG2 cells. 0.76% of 410,000 active. Potency, µM (top dose mostly 46.1 µM), without a hit: top-dose activity change, negative = cytotoxicity, most hits filed as cytotoxic. HepG2 CAGA-GFP viability, ATP luminescence, 18 h; note: potency is the fitted concentration of half-maximal effect
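HepG2 CAGA-GFP cells (1000/well, DMEM with 1% FBS) received compound, then TGF-beta at 500 pg/mL final, and were incubated 18 hours at 37 degrees C. Viability was read by CellTiter-Glo luminescence. Media-only wells were set as complete cell-killing and DMSO as no toxicity.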
TGFb inhibitor – inhibitors of TGF-b signaling. AID 588855. HepG2 CAGA-GFP TGF-b/SMAD3 reporter, GFP fluorescence, 18 h; TGF-beta stimulated, 500 pg/mL final. Potency, µM (titrated, usually from 46.1 µM), for the others: at the top dose activity, negative = inhibition, most hits filed as inhibitors. 1.2% of 410,000 active; note: potency is the fitted concentration of half-maximal effect; % is set by controls: 0 for no effect and ±100 for the full control effect; nearly all actives have a fitted effect of over 65% in size
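Using HEPG2 CAGA-GFP reporter cells at 1000 cells/well, we pinned test compounds, stimulated with recombinant TGF-beta (500 pg/mL final) and measured total well GFP after 18 h.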
S-ASM inh – inhibitors of human secretory acid sphingomyelinase; P17405; placental ASM, HMU-PC fluorogenic substrate, 60 min; Potency, µM (highest dose often 57.5 µM), for inactives: at the highest dose activity change, negative = inhibition, most hits filed as inhibitors; 0.006% of 340,000 active; AID 504937; note: potency is the fitted concentration of half-maximal effect
Target sequence (P17405 47-631 limits assumed): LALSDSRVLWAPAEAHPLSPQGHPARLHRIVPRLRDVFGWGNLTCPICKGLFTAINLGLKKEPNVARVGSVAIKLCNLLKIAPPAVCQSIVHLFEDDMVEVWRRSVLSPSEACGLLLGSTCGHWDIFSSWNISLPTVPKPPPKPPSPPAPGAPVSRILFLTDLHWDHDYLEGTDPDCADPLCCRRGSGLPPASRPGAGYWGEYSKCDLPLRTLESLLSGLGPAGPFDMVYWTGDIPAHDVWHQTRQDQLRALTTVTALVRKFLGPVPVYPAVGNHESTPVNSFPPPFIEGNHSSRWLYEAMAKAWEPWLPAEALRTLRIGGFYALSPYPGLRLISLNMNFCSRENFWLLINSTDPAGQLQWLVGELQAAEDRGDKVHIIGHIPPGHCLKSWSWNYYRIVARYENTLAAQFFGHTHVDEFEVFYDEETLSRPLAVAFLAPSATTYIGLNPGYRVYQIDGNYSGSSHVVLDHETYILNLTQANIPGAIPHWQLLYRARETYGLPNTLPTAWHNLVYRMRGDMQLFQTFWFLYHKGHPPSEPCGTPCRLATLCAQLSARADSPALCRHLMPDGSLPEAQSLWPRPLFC
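Human placenta-derived ASM preincubated with compound 10 min at room temperature, then reacted with 9 uM (final) fluorogenic HMU-PC substrate for 60 min at 37 C. Stop solution raises pH to 10; fluorescence read at Ex 386/Em 447 nm.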
DT40 TDP1 no CPT – qHTS for Inhibitors of human tyrosyl-DNA phosphodiesterase 1 (TDP1): qHTS in cells in absence of CPT. Potency, µM (titrated, usually from 46.2 µM), without a hit: at the highest dose activity change, negative = growth inhibition, most hits filed as inhibitors. DT40 Tdp1-/- hTDP1 cells, no CPT, ATP luminescence, 48 h. AID 686978, 2013. 15% of 420,000 active; note: potency is the fitted concentration of half-maximal effect; % is set by controls: 0 for no effect and ±100 for the full control effect; nearly all actives have a fitted effect of over 55% in size
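Compound effects on proliferation are scored in DT40 Tdp1-/-;hTDP1 cells in the absence of CPT. ATP levels (CellTiter-Glo luminescence) are recorded after a ≥48 hr, 37 °C incubation.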
DT40 TDP1 CPT – DT40-hTDP1 cell growth loss with CPT. chicken DT40 Tdp1-/-;hTDP1 cells + 20 nM CPT, ATP luminescence, 48 h. 12% of 420,000 active. Potency, µM (highest dose often 46.2 µM), for inactives: top-dose activity change, negative = growth inhibition, most hits filed as inhibitors; note: potency is the fitted concentration of half-maximal effect; % is set by controls: 0 for no effect and ±100 for the full control effect; nearly all actives have a fitted effect of over 55% in size
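Cell growth measured by CellTiter-Glo luminescence after a minimum 48 h, 37 C compound exposure with 20 nM CPT in Tdp1-knockout DT40 cells stably expressing hTDP1, seeded 400/well; qHTS titration format.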
Starred values were filed as active, the others as inactive; ? = inconclusive; nt = no result shown; [ ] = remark or other dose. Unless noted, calls come from the whole dose curve; as a rule, active = well fitted curve in the direction sought with a large enough effect; inconclusive = small, poorly fitted or top-dose-only effect, or another doubt; inactive = no such curve, though single readings can be large; an effect the other way counts as inactive or inconclusive.

SMILES	IL1B secr inh	HepG2 viability	TGFb inhibitor	S-ASM inh	DT40 TDP1 no CPT	DT40 TDP1 CPT
COc1ccc(C(=O)NNC2=C(C(=O)C(F)(F)F)CCC2)cc1	131	-50%	8.9µM*	-1%	1.3µM*	0.73µM*
COc1ccc(F)cc1C(=O)C1CCCN(Cc2ccc(Oc3ncccn3)cc2)C1 (stereo not given)	-6	1%	-27%	4%	?	-24%
O=C(C[C@H]1C(=O)N(C2CCCCC2)C[C@@H]1Cc1ccccc1)Nc1ccccc1	?	-3%	3%	-10%	16µM*	?
COc1cccc(CNc2ccc(N3CCCCC3)cc2)c1OC	-3	-4%	?	8%	?	26µM*
CCCCNC(=O)c1nc(C2CCN(S(=O)(=O)c3c(OC)cccc3OC)CC2)oc1-c1ccccc1	-19	nt	nt	nt	9.2µM*	12µM*
COc1ccc(CN2CCCC(c3nc(-c4ccncc4)ncc3-c3ccccc3)C2)c(OC)c1OC (stereo not given)	nt	nt	nt	nt	-13%	6%[9.04 µM]
COc1cc(C)c(NC(=O)c2cccc(S(=O)(=O)N3CCCC3)c2)cc1OC	13	3%	-5%	-3%	-17%	-15%
C=CCN1C(=O)C(=O)N(CC(=O)c2ccc3c(c2)CCCC3)C1=O	-18	27%	2%	-5%	15%	-2%
COc1ccc(N2CCCn3c2nc2c3c(=O)n(CCN3CCOCC3)c(=O)n2C)cc1	15	13%	3%	0%	-14%	-2%
COc1cccc(NC(=O)CN(C)C(=O)/C=C/c2cn(-c3ccccc3)nc2-c2ccc(C)cc2)c1	?	1%	-18%	-12%	?	?
CCOCCC(=O)Nc1nnc(CCc2ccccc2)s1	-3	3%	9%	3%	-10%	-10%
C1CCC(Nc2nc3nonc3nc2N2CCSCC2)C1	11	14%	-2%	0%	2%	-22%
COc1cc(C(=O)NCCOc2ccc(C)c(C)c2)cc(OC)c1OC	-5	-29%	-14%	-3%	-11%	-19%
CCOC(=O)C1CCCN(Cc2nc(N)nc(Nc3ccccc3)n2)C1 (stereo not given)	5	-20%	14%	5%	18µM*	?
COc1cc(S(C)=O)ccc1-c1nc2ncccc2[nH]1 (stereo not given)	10	-5%	0%	15%	1%	23%
NC(=S)NN=C1CCCCCCCC1	-4	-22%	?	-2%	?	2.3µM*
Cc1c(Br)c([N+](=O)[O-])nn1CC(=O)NC1CCCCCC1	-10	9%	3%	-2%	-16%	2%
C#CCOCCOCCOCCNc1nc(N2CCN(C(=O)[C@H](CCC(=O)O)n3cc([C@@H](N)[C@H](C)CC)nn3)CC2)nc(N2CCN(C(=O)[C@H](CCC(=O)O)n3cc([C@@H](N)CCSC)nn3)CC2)n1	14	-5%	-1%	0%	1%	-7%
CS(=O)(=O)c1cccc(C(=O)Nc2ccc(S(=O)(=O)N3CCCCC3)cc2)c1	11	-16%	-8%	2%	18µM*	10µM*
COc1ccc(/C=C\C(=O)O[C@@H]2C(O)C(O[C@@H]3OC(C)[C@H](O[C@@H]4OCC(O[C@H]5O[C@H](CO)[C@@H](O)C(O)C5O)C(O)C4O)C(O)C3O)[C@H](OC(=O)[C@]34CCC(C)(C)C[C@@H]3C3=CCC5[C@@]6(C)CC(O)C(O[C@@H]7OC(CO)C(O)[C@H](O)[C@H]7O)[C@@](C)(C(=O)O)C6CC[C@@]5(C)[C@]3(CO)CC4)O[C@H]2C)cc1 (stereo not given in full)	-97*	-110%	?	-28%	5.2µM*	3.7µM*
COc1ccc(OC)c(S(=O)(=O)N2CCCC(C)C2)c1 (stereo not given)	-30	-7%	0%	-1%	-15%	-12%
C[C@@H]1CN([C@H](C)CO)C(=O)c2cc(Br)cnc2O[C@H]1CN(C)C(=O)Nc1ccc2c(c1)OCO2	26	3%	3%	nt	-25%	-5%
O=C(CCOc1ccccc1)N(Cc1cccnc1)c1nc2c(F)cccc2s1	nt	-99%	16µM*	nt	7.3µM*	13µM*
Cc1cc(OC(C)C)nc(NCc2ccccc2)n1	4	-30%	10%	0%	13µM*	?
Cc1csc(NC(=O)c2cc3c(C)nn(Cc4ccccc4Cl)c3s2)n1	6	-5%	8%	10%	16µM*	?
SMILES	IL1B secr inh	HepG2 viability	TGFb inhibitor	S-ASM inh	DT40 TDP1 no CPT	DT40 TDP1 CPT
CCCCn1c(C(C)O)nc2ccccc21 (stereo not given)	10	-10%	-7%	7%	-5%	-21%
Cc1cccc(C)c1NC(=S)N(CCN1CCCCCC1)Cc1ccco1	-21	5%	-14%	1%	18µM*	?
COc1cc(OC)c(NC(=O)N2CCC(CN3CCCC3)CC2)cc1Cl	nt	3%	10%	nt	7%	-1%
CCOC(=O)c1c(C)[nH]c(C)c1S(=O)(=O)NCC(=O)Nc1cc(Cl)ccc1OC	nt	-21%	-27%	nt	0%	?
O=c1c2ccccc2nc(/C=C/c2ccc([N+](=O)[O-])cc2)n1CCCO	nt	3%	-6%	-1%	21µM*	?
CCC(CN(C)C)Oc1cc(NCc2ccccc2)c2ncn(C(C)C)c2c1 (stereo not given)	15	-58%	-14%	17%	?	26µM*
Cc1nc(N)sc1-c1csc(Nc2cccc(O)c2)n1	-25	-17%	13%	-1%	?	?
